Shiga toxin inh: inhibitors of Shiga toxin in Vero cells. Vero cells, Shiga toxin protein synthesis inhibition reporter. inhibition, % at 38.7 µM. 290,000 tested, 9.2% active; in the data active means inhibition mostly above about 28%, no sharp cut-off; inactive means mostly below about 43%; further: 0% is about no effect
Pf growth 96h: inhibits malaria parasite growth, 96 h | P. falciparum luciferase reporter growth, 96 h | Potency, µM (series often up to 28.7 µM), for inactives: at the highest dose activity change, negative = inhibition, usual class: inhibitors | 320,000 tested, 6.9% active | AID 504834; further: potency means the concentration at half of the fitted maximal effect; on the % scale 0 is the no-effect control and ±100 the full control effect
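Erythrocytes infected with luciferase-expressing P. falciparum were dispensed at 2% hematocrit and 0.05% parasitemia (final), then incubated with compounds 96 hours at 37 C in 5% CO2. Luminescence after detection reagent addition reported growth.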
Pf growth 48h: inhibits P. falciparum growth in the first generation, 48 h. P. falciparum luciferase growth in erythrocytes, 48 h. Potency, µM (series often up to 28.7 µM), inactives show at the highest dose activity change, negative = inhibition, actives largely listed as inhibitors. 310,000 tested, 5.9% active. AID 504832; further: potency means the concentration at half of the fitted maximal effect; on the % scale 0 is the no-effect control and ±100 the full control effect
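Growth was read as firefly luciferase luminescence after a 48 h, 37 C, 5% CO2 exposure of compounds to reporter-bearing P. falciparum cultures (0.1% parasitemia, 2% hematocrit final) in Albumax-supplemented RPMI 1640.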
LASV entry inh: Lassa virus entry inhibition; Potency, µM (doses to about 37.9 µM), for inactives: at the top dose activity change, negative = inhibition, actives largely listed as inhibitors; 300,000 tested, 1.2% active; Lassa virus pseudotype entry inhibition, cell reporter; AID 540256; calls by dose curve; tested in HEK293 cells; further: potency means the concentration at half of the fitted maximal effect; on the % scale 0 is the no-effect control and ±100 the full control effect; nearly all actives have a fitted effect of over 50% in size
MARV entry inh: inhibitors of Marburg virus binding or cell entry; Marburg virus pseudotyped entry inhibition, cell reporter; Potency, µM (titrated, usually from 37.8 µM), inactives show at the top dose activity change, negative = inhibition, actives largely listed as inhibitors; 300,000 tested, 1.8% active; AID 540276; calls by dose curve; tested in HEK293 cells; further: potency means the concentration at half of the fitted maximal effect; on the % scale 0 is the no-effect control and ±100 the full control effect
Cycloheximide cs: counter-screen hit for Shiga toxin inhibitors, cycloheximide. AID 2314. cell reporter, cycloheximide protein synthesis inhibition counterscreen. 300,000 tested, 12% active. max response, %; in the data active means max response mostly above about 13%, no sharp cut-off; inactive means mostly below about 14%; further: read at 38.3 µM for the half of the compounds with a filed dose; 0% is about no effect
* hit, by the source's call; ? = inconclusive; / = no result given; [ ] = remark or other dose. In the library only some 19% were active in any assay of this set; here they are far more common. Unless noted, the call rests on the fitted dose curve; in most records, active means well fitted inhibition curve with a large enough effect; inconclusive means small, poorly fitted or top-dose-only effect, or another doubt; inactive means no such curve, though single readings can be large or run the other way.

SMILES	Shiga toxin inh	Pf growth 96h	Pf growth 48h	LASV entry inh	MARV entry inh	Cycloheximide cs
CC(C)(C)c1ccc(C(=O)NCCOc2ccccc2)cc1	33	9.3µM*	131%	?	1.6µM*	26*
COC(=O)c1cc2sccc2n1Cc1ccc(F)cc1	/	/	/	-4%[46.1 µM]	/	/
COc1ccc(CCNC(=O)C/C(C)=N/NC(=O)c2cnccn2)cc1	41*	1%	3%	/	/	36*
O=C(CSc1ccccn1)NCc1ccc2c(c1)OCO2	-8	?	65%	4%	?	12*
CCOC(=O)c1cc(C(=O)NCc2ccc(Cl)cc2Cl)nn1C	17	2%	0%	?	29%	-2
CCOc1ccc(-c2cc(C(=O)NCC3CCCO3)c3ccccc3n2)cc1 (centres undefined)	65*	36%	31%	-15%	?	24*
COc1cccc(CN(C)C(=O)c2ccc(OCC(=O)Nc3cccc(C(F)(F)F)c3)c(OC)c2)c1	/	?	?	8.9µM*	?	/
CN(C)CCn1c2c(c(SCC(=O)Nc3nccs3)nc1=O)CCCC2	/	?	?	-1%	-20%	/
O=C(O)CCc1ccc(-c2ccccc2)n1CC1CCCO1 (centres undefined)	-13	/	1%	19%	4%[46.1 µM]	-4
O=c1[nH]c(SCc2ccccc2Cl)nc2c1cnn2-c1ccccc1	7	-4%	11%	/	/	-5
NNC(=O)CSCc1nc(-c2ccc(Cl)cc2)cs1	30	?	-6%	16%[46.1 µM]	0%[46.1 µM]	10
CN(C1CCCCC1)S(=O)(=O)c1cc2c3c(c1)CCN3C(=O)CC2	/	6%	?	11%	12%[46.1 µM]	/
O=C(NCCCN1CCCC1)c1cc2c(Cl)nc3ccccc3c2s1	10	5.9µM*	?	?	10µM*	-5
CN(C(=O)c1ccc(N2CCOCC2)c([N+](=O)[O-])c1)C1CCCCC1	/	0%	-23%	3%	-15%	9
COC(=O)[C@@H]1C[C@@H]2CC[C@@H](O)C[C@@H]2N1Cc1ccccc1OS(=O)(=O)c1ccc(C)cc1	-8	?	10µM*	/	/	-3
O=C(c1ccco1)N(Cc1cc2ccccc2[nH]c1=O)CC1CCCO1 (centres undefined)	-16	18%	/	2%	5%	-2
COc1ccc(C(=O)NC(=S)N2CC(C)OC(C)C2)cc1OC (centres undefined)	-12	5.2µM*	-20%	13%[46.1 µM]	-16%[46.1 µM]	-2
Clc1ccc(COn2nnc3ccccc32)c(Cl)c1	109*	/	12%	12%	?	44*
O=C(CN1CCN(Cc2ccccc2Cl)CC1)N/N=C/c1ccco1	9	15%	0%	-5%	-2%[46.1 µM]	-1
O=C(/C=C/c1ccco1)Nc1cccnc1	47	64%	90%	-4%[46.1 µM]	?	21*
CCNS(=O)(=O)c1ccc(NC(=O)c2ccc(Cn3cc([N+](=O)[O-])cn3)o2)cc1	23	?	?	-21%[46.1 µM]	-2%[46.1 µM]	5
O=C(/C=C/c1ccc2ccccc2n1)N1CCN(c2ccccc2)CC1	13	-4%	0%	-6%[46.1 µM]	?	-2
C/C(N)=C(/C#N)C(=O)CSc1nnnn1-c1ccc(C)cc1	50	?	12%	9%	?	36*
C/C(=N\N=C1\NC(=O)C(Cc2ccccc2)S1)c1ccccc1 (centres undefined)	-17	?	?	2.3µM*	25%	2
NC(=O)c1ccc(C(F)(F)F)n(Cc2ccc(Cl)cc2)c1=O	-8	?	-1%	-6%	?	25*
SMILES	Shiga toxin inh	Pf growth 96h	Pf growth 48h	LASV entry inh	MARV entry inh	Cycloheximide cs
O=C(COC(=O)/C=C/c1ccc(C(F)(F)F)cc1)Nc1ccc2[nH]c(=O)[nH]c2c1	/	0%	0%	7%	8%	/
CC1CCC(NC(=O)c2ccc3c(c2)N(Cc2ccccc2)C(=O)c2ccccc2S3(=O)=O)CC1 (centres undefined)	/	/	/	-26%[46.1 µM]	?	/
NC(=S)N/N=C/c1ccc(-c2cc(Cl)ccc2Cl)o1	-8	4.7µM*	/	?	?	-3
Cc1ccc(CN(C)C(=O)COc2ccc(S(=O)(=O)N3CCCC3)cc2[N+](=O)[O-])c(C)c1	/	?	12µM*	/	/	/
Cc1ccccc1C(=O)NC1CCN(CC(=O)NCc2ccc(F)cc2)CC1	-3	?	-19%	-29%[46.1 µM]	-21%[46.1 µM]	0
CN(C)C(=O)c1ccc(-c2n[nH]c(=O)c3ccccc23)cc1	-4	?	3%	/	/	-4
O=C1CCCC/C1=C\Nc1ccc(C(=O)O)c(O)c1	62*	31%	58%	/	/	17*
O=S(=O)(c1ccccc1)N1CCN(Cc2ccc(Cl)cc2)CC1	-15	70%	23%	/	/	-2
Cc1cc(C)nc(Nc2n[nH]c(-c3ccc(N)cc3)n2)n1	72*	/	118%	-12%	-1%	36*
CC(C)OC(=O)c1ccc(NC(=O)c2ccccc2)cc1	69*	?	?	?	?	66*
CCCC(CCC(=O)Nc1ccn(-c2ccccc2)n1)C(=O)O (centres undefined)	8	-12%	0%	11%	3%	-2
Cc1nn(Cc2ccc(F)cc2)c2sc(C(=O)Nc3nccs3)cc12	-2	?	?	7%	4%	-3
CC(C)CC(NC(=O)C(COC(C)(C)C)NC(=O)C(Cc1ccc(O)cc1)NC(=O)C(CO)NC(=O)C(Cc1c[nH]c2ccccc12)NC(=O)C(Cc1cnc[nH]1)NC(=O)C1CCC(=O)N1)C(=O)NC(CCCN=C(N)N)C(=O)N1CCCC1C(=O)NNC(N)=O (centres undefined)	15	-12%	5%	/	/	-8
CCc1cc(=O)n2c([nH]c3ccccc32)c1C#N	42*	/	0%	10%	13%	44*
COc1cccc(N(C(=O)CCl)C(C(=O)NCCc2ccccc2)c2cccs2)c1 (centres undefined)	-15	9.3µM*	12µM*	?	?	-2
CCC(C(=O)O)n1nnc(-c2ccc(OCc3ccccc3)c(OC)c2)n1 (centres undefined)	-4	4.7µM*	1%	/	/	-3
CCN1CCN(c2cn[nH]c(=O)c2Cl)CC1	17	?	2%	-11%	14%[46.1 µM]	-4
c1ccc(Cn2c(SCCN3CCOCC3)nnc2-c2cccnc2)cc1	31	10µM*	/	?	-2%[46.1 µM]	15
Cc1noc(C)c1COc1cccc(C(=O)OCCOc2ccc(F)cc2)c1	52*	13µM*	?	?	?	26*
O=C(Nc1cccc(Cn2cccn2)c1)c1cc2c(s1)CCCC2	143*	/	110%	-16%	?	77*
CSc1ccc(/C=N/Nc2nc(C)cc(C)n2)cc1	33*	54%	-1%	7.1µM*	4%	42*
Cc1cc(C)cc(S(=O)(=O)c2cnc3ccccc3n2)c1	11	?	?	0%	3%[46.1 µM]	5
